Compound activity: PubChem, National Center for Advancing Translational Sciences (NCATS)
BAZ2B inh: qHTS Assay for Inhibitors of BAZ2B; AlphaScreen BAZ2B-H3K14Ac peptide displacement; 360,000 compounds, 4.4% hits; Potency, µM (doses to about 114 µM), inactives show at the highest dose activity change, negative = inhibition, hits mostly inhibitors; Bromodomain adjacent to zinc finger domain protein 2B (Homo sapiens), Q9UIF8; AID 504333, 2011; also: % is scaled to controls: 0 for no effect and ±100 for the full control effect; nearly all actives have a fitted effect of over 60% in size
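Inhibition is scored as reduced AlphaScreen emission. The BAZ2B/b-H3(5-23)K14Ac complex (50 nM each) in PBS pH 7.4, 0.01% Tween-20 meets compound (up to 110 uM) for 30 min at RT before bead addition.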
Sfp inh: qHTS Assay for Inhibitors of Bacillus subtilis Sfp phosphopantetheinyl transferase (PPTase) | Potency, µM, inactives show largest response in the series, negative = inhibition, usual class: inhibitors | 310,000 compounds, 3.5% hits | Biochemical Sfp PPTase activity, qHTS | 4'-phosphopantetheinyl transferase ffp (Bacillus subtilis), Q9F4F7;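 also: the enzyme is Sfp with the accession as filed and its product quenches rhodamine fluorescence; 0% = enzyme reaction without inhibitor and -100% = no enzyme wells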
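Fluorescence-quenching assay with 15 nM Sfp, 5 uM rhodamine-CoA and 12.5 uM BHQ-2-labelled ybbR peptide in pH 7.6 Hepes/MgCl2 buffer. Enzyme was pre-incubated with compound for 15 min at room temperature. Rate was taken from the 30-min fluorescence change (525/598 nm).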
G9a inh-1: qHTS Assay for Inhibitors of Histone Lysine Methyltransferase G9a; Histone-lysine N-methyltransferase EHMT2 (Homo sapiens), Q96KQ7; G9a H3K9 monomethylation, AlphaScreen, 2 h; Potency, µM (doses to about 102 µM), inactives show at the top dose activity, negative = inhibition, actives largely listed as inhibitors; 350,000 compounds, 8.8% hits; AID 504332, 2011; also: % is scaled to controls: 0 for no effect and ±100 for the full control effect; nearly all actives have a fitted effect of over 75% in size
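AlphaScreen read-out: biotin-H3K9 peptide (500 nM) methylation by 20 nM enzyme with 20 uM SAM, 2 h at room temperature after 15 min compound preincubation; anti-monomethyl H3K9 antibody plus donor/acceptor beads, 10 min dark.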
JMJD2A Tudor inh: qHTS Assay for Inhibitors of JMJD2A-Tudor Domain; Potency, µM (titrated, usually from 114 µM), inactives show at the highest dose activity change, negative = inhibition, actives largely listed as inhibitors; 390,000 compounds, 4.4% hits; AlphaScreen JMJD2A-Tudor / H3K4me3 peptide binding; AID 504339, 2011; Lysine-specific demethylase 4A (Homo sapiens), O75164; also: % is scaled to controls: 0 for no effect and ±100 for the full control effect; nearly all actives have a fitted effect of over 50% in size
L3MBTL1 block: qHTS Assay for the Inhibitors of L3MBTL1. Lethal(3)malignant brain tumor-like protein 1 (Homo sapiens), Q9Y468. AlphaScreen L3MBTL1–H3K9me1 peptide binding. Potency, µM (doses to about 57.1 µM), for inactives: at the top dose activity, negative = inhibition, most hits filed as inhibitors. 230,000 compounds, 0.66% hits; also: % is scaled to controls: 0 for no effect and ±100 for the full control effect; nearly all actives have a fitted effect of over 60% in size
Target sequence (Q9Y468 whole entry, looked up): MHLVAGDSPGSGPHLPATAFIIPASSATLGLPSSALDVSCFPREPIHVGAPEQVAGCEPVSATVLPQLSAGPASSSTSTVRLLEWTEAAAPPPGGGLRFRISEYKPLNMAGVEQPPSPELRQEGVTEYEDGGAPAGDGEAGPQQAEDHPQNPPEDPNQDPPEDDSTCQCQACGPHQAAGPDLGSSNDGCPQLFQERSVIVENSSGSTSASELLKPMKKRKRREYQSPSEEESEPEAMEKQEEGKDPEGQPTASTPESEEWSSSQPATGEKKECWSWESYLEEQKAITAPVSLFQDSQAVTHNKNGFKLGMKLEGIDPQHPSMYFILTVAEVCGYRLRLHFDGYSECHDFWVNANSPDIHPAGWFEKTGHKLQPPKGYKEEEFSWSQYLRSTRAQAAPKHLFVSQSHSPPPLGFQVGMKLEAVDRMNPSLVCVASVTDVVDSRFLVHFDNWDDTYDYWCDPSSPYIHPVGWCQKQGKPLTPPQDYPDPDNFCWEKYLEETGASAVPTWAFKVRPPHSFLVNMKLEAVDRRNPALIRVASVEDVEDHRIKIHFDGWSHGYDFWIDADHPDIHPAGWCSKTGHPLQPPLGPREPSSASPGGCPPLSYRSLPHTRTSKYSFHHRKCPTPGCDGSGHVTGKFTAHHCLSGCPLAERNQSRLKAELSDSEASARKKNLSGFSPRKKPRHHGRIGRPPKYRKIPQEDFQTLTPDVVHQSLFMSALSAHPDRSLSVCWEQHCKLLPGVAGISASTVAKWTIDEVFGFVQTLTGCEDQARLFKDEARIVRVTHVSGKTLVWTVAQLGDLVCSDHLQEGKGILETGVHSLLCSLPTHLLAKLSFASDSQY
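L3MBTL1 50 nM + b-AHA-H3(1-15)K9me1 75 nM, 30 min RT; compound added, 30 min RT; streptavidin donor/Ni-chelate acceptor beads 10 ug/mL each final, 30 min RT dark; AlphaScreen read.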
HP1b chromo inh: HTS for Inhibitors of HP1-beta Chromodomain Interactions with Methylated Histone Tails | Chromobox protein homolog 1 (Homo sapiens), P83916 | AlphaScreen HP1-beta / biotin-H3K9me3 peptide binding | Potency, µM (doses to about 114 µM), for the others: top-dose activity change, negative = inhibition, actives largely listed as inhibitors | 390,000 compounds, 0.56% hits; also: nearly all actives have a fitted effect of over 70% in size
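AlphaScreen: HP1-beta (50 nM) preformed 30 min with biotin-H3(1-18)K9me3 peptide (50 nM) in PBS pH 7.4, 0.01% Tween-20. Compound added for 30 min at RT, then streptavidin donor/nickel chelate acceptor beads (10 ug/mL) for 30 min.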
G9a inh-2: qHTS Assay for Inhibitors of Histone Lysine Methyltransferase G9a: Hit Confirmation; shares compounds with JMJD2A Tudor inh; Potency, µM, usual class: inhibitors; 370 compounds, 89% hits; G9a H3K9 monomethylation, AlphaScreen, 2 h; AID 588344, 2011; also: nearly all actives have a fitted effect of over 65% in size
Active calls of the source: *; [ ] = dose if it differs, or a comment. A selection: hits, their analogues and other compounds. The true share with any hit is near 12%. Calls follow the shape of the dose curve; as a rule, active = well fitted curve in the direction sought with a large enough effect; inconclusive = small, poorly fitted or top-dose-only effect, or another doubt; inactive = no such curve, though single readings can be large; an effect the other way counts as inactive or inconclusive. Potency is read from the fitted curve at half-maximal effect.

Results for CN(CC(=O)Nc1ccc(N2CCOCC2)cc1)Cc1c(O)ccc2ccccc12 ?
BAZ2B inh: inconclusive; Sfp inh: inconclusive; G9a inh-1: 0.501µM*; JMJD2A Tudor inh: 56.2µM*; L3MBTL1 block: -10.0%; HP1b chromo inh: -1.4%; G9a inh-2: 0.252*

How did Cc1ccc2oc(C(=O)Nc3nc(-c4ccc(F)cc4)ns3)c(C)c2c1 do in these assays?
BAZ2B inh: -7.2%; G9a inh-1: -3.3%[59 µM]; JMJD2A Tudor inh: -11.9%; HP1b chromo inh: 31.4%

What do the screens show for `Cc1ccc(N2CCN(S(=O)(=O)c3ccc(Cl)c4ccccc34)CC2)c(C)c1`?
BAZ2B inh: inconclusive; G9a inh-1: 10.9%[59 µM]; JMJD2A Tudor inh: 10.4%; HP1b chromo inh: 58.0%

How did CCOC(=O)c1ccccc1NC(=O)N(Cc1ccc(C)cc1)Cc1cccn1-c1nnc(N2CCCC2=O)s1 do in these assays?
BAZ2B inh: -2.0%; G9a inh-1: 0.794µM*; JMJD2A Tudor inh: 9.8%; HP1b chromo inh: 42.5%; G9a inh-2: inconclusive

How did CC1CCN(C(=S)Nc2ccc(F)cc2)CC1 do in these assays?
BAZ2B inh: 1.9%; Sfp inh: -0.3%; G9a inh-1: 20.7%[59 µM]; JMJD2A Tudor inh: -6.4%; L3MBTL1 block: 3.6%; HP1b chromo inh: 19.2%

What do the screens show for `CCOc1ccc(CC(=O)Nc2sc(Cc3ccccc3)cc2C(N)=O)cc1OCC`?
BAZ2B inh: -0.5%; Sfp inh: 28.2µM*; G9a inh-1: 2.51µM*; JMJD2A Tudor inh: inconclusive; HP1b chromo inh: inconclusive; G9a inh-2: 6.31*

What do the screens show for `COc1ccc(OCC(=O)N2CCN(C(=O)c3ccccc3)CC2)cc1`?
BAZ2B inh: 14.3%; Sfp inh: 4.5%; G9a inh-1: 13.6%[12.7 µM]; JMJD2A Tudor inh: -29.0%; HP1b chromo inh: 17.7%

Results for CCCNC(=O)c1ccc2c(=O)n3c(-c4ccc(C)cc4)csc3nc2c1 ?
BAZ2B inh: 7.08µM*; Sfp inh: inconclusive; G9a inh-1: inconclusive; JMJD2A Tudor inh: 22.4µM*; HP1b chromo inh: -25.2%; G9a inh-2: 0.564*

What do the screens show for `COc1ccc(C(C(O)C(=O)c2c[nH]c3ccccc23)N2CCN(c3ccc(OC)cc3)CC2)cc1` (stereo not given)?
BAZ2B inh: 60.8%; Sfp inh: -11.3%; G9a inh-1: inconclusive; JMJD2A Tudor inh: inconclusive; HP1b chromo inh: inconclusive; G9a inh-2: 5.62*

How did O=C(Oc1ccc(N2C(=O)C3C4CCC(C4)C3C2=O)cc1)c1ccco1 (stereo not given) do in these assays?
BAZ2B inh: -14.5%; Sfp inh: 2.0%; G9a inh-1: 27.6%; JMJD2A Tudor inh: -2.8%; HP1b chromo inh: 25.3%

What do the screens show for `COc1cccc2cc(C(=O)NCCc3c(C)[nH]c4ccc(F)cc34)c(=O)oc12`?
BAZ2B inh: -19.2%; G9a inh-1: -1.2%[59 µM]; JMJD2A Tudor inh: 4.1%; HP1b chromo inh: 34.5%

What do the screens show for `Cc1ccc(N(Cc2cc(=O)[nH]c3ccccc23)C(=O)c2ccco2)cc1`?
BAZ2B inh: inconclusive; Sfp inh: -4.9%; G9a inh-1: inconclusive; JMJD2A Tudor inh: 28.6%; HP1b chromo inh: 13.1%; G9a inh-2: 22.4*

Results for C=CCOC(=O)N[C@H](/C(C(=O)OC)=C(\C)NCc1ccccc1)c1cccc(C(F)(F)F)c1 ?
Sfp inh: -14.3%
